Calls of active or inactive are those of the source. Rule for the calls: active = hit-call score of the fitted dose curve at least 0.9, where 1 is the maximum; inactive = score below 0.9.
Experiment: ATG_Sox_CIS: Attagene CIS-FACTORIAL HepG2 Assay for human SRY-box transcription factor (SOX) (AID 2282960)
Settings: HepG2 Attagene cis-factorial SOX reporter, mRNA; actives raise or lower the signal
Procedure: ATG_CIS is a cell-based, multiplexed-readout assay that uses HepG2, a human liver cell line, with measurements taken at 24 hours after chemical dosing in a 24-well plate.ATG_Sox_CIS is one of 52 assay component(s) measured or calculated from the ATG_CIS assay. It is designed to make measurements of mRNA induction, a form of inducible reporter, as detected with fluorescence intensity signals by Reverse transcription polymerase chain reaction (RT-PCR) and Capillary electrophoresis technology.Data from the assay component ATG_Sox_CIS was analyzed into 1 assay endpoint. This assay endpoint, ATG_Sox_CIS, was analyzed with bidirectional fitting relative to DMSO as the negative control and baseline of activity. Using a type of inducible reporter, measures of mRNA for gain or loss-of-signal activity can be used to understand the reporter gene at the transcription factor-level as they relate to the gene SOX1. Furthermore, this assay endpoint can be referred to as a primary readout, because this assay has produced multiple assay endpoints where this one serves a reporter gene function. To generalize the intended target to other relatable targets, this assay endpoint is annotated to the dna binding intended target family, where the subfamily is HMG box protein.
Human liver HepG2 cells are transiently transfected with multiple reporter transcription units (MRTUs) in 6-well plates using FuGene 6 reagent (Roche; 3 ml FuGene/1 mg DNA). The MRTU constructs are regulated by a cis-regulating element (promoter). […] A major difference between the CIS and TRANS system is that in CIS activities of endogenous TFs are measured, whereas the TRANS assay evaluates changes in activities of exogenous, chimeric NR-Gal4 proteins. […] At the end of 24 hour incubation, total RNA was isolated using TriZol reagent (Invitrogen). The isolated RNA is then reverse-transcribed using oligo(dT) primer and Mo-MLV reverse transcriptase (Invitrogen) with DNAse I (Ambion) treatment for 30 min. The one-tenth of the produced cDNA was amplified by PCR using Taq DNA polymerase (Invitrogen) and two reporter sequence-specific primers. The PCR products were fluorescently labeled by primer extension with 6-arboxyfluorescein (6-FAM) 5'-labeled reporter sequence-specific primer (2 min at 95 C, 20 s at 68 C and 10 min at 72 C) and these products were digested with 5U of HpaI (New England Biolabs) for 2h at 37 C. The fragments were purified using Qiaquick PCR columns (Qiagen), analyzed on an ABI 3130xL genetic analyzer (Applied Biosystems) with peak positions identified by using a set of X-rhodamine (ROX)-labeled MapMarker1000 molecular weight standards (BioVentures). The raw capillary electrophoresis data was processed using Attagraph software (Attagene).

SMILES | outcome | AC50
CCCCCCCCCCCCOCCO | inactive | –
CO[Si](CCCn1c(=O)n(CCC[Si](OC)(OC)OC)c(=O)n(CCC[Si](OC)(OC)OC)c1=O)(OC)OC | inactive | –
CCCCCC=CCC(=O)OC | inactive | –
CCCCCCCCCCCCCCCC(=O)O | inactive | –
CCCC[n+]1ccccc1 | inactive | –
C#C[C@]1(O)CC[C@H]2[C@@H]3CCC4=Cc5oncc5C[C@]4(C)[C@H]3CC[C@@]21C | – | 61.3 µM (active)
CC1(C)[C@@H]2CC[C@@]1(C)[C@H](O)C2 | inactive | –
CC(C=O)Cc1ccc(C(C)C)cc1 (stereo not given) | inactive | –
O=C1CCc2ccccc2O1 | inactive | –
O=C(O)COCCN1CCN(C(c2ccccc2)c2ccc(Cl)cc2)CC1 (stereo not given) | inactive | –
c1ccc(CCCc2ccccn2)cc1 | inactive | –
CSc1nnc(C(C)(C)C)c(=O)[nH]1 | inactive | –
Cc1ccc(C=O)cc1 | inactive | –
Cc1cccc(Nc2ccccc2C(=O)O)c1C | inactive | –
CCCC(=O)C(C)=O | inactive | –
CC(C)(C#N)c1cc(Cn2cncn2)cc(C(C)(C)C#N)c1 | inactive | –
O=C(OCc1ccccc1)C(=O)OCc1ccccc1 | inactive | –
CCCCNC(=O)NS(=O)(=O)c1ccc(C)cc1 | inactive | –
CC1=CC(=O)NS(=O)(=O)O1 | inactive | –
CCCCCCCCC=O | inactive | –

SMILES | outcome | AC50
CC(=O)[O][Al][O]C(C)=O | inactive | –
COC(=O)OC | inactive | –
O=C(O)c1cn(C2CC2)c2cc(N3CCNCC3)c(F)cc2c1=O | inactive | –
CC(C)(C)C(=O)c1ccccc1 | inactive | –
CCC(C(=O)NC(N)=O)c1ccccc1 (stereo not given) | inactive | –
CCCCCCCCCCCCN | inactive | –
CCCCCCCCCCN | inactive | –
C=CC(C)(O)CCC=C(C)CCC=C(C)C (stereo not given) | – | 148 µM (active)
O=c1[nH]nnc2ccccc12 | inactive | –
CC(C)=CCC[C@H](C)CC=O | inactive | –
O=C(O)c1ccc([N+](=O)[O-])cc1 | inactive | –
OCCN1CCNCC1 | inactive | –
CC(=O)/C=C/C1=C(C)CCCC1(C)C | inactive | –
CC1COc2ccccc2N1C(=O)C(Cl)Cl (stereo not given) | inactive | –
C[C@]12CC[C@H]3[C@@H](CCC4=CC(=O)CC[C@@]43C)[C@@H]1CC[C@@H]2C(=O)CO | inactive | –
CC(=O)C(C)=O | inactive | –
CC(CC(C)(C)C)CC(C)(C)CC(C)(C)C (stereo not given) | inactive | –
CC(C)CCCCCCCOC(=O)c1ccc(C(=O)OCCCCCCCC(C)C)c(C(=O)OCCCCCCCC(C)C)c1 | inactive | –
CCCCCCCCCCCCCOS(=O)(=O)O | inactive | –
Nc1cc(Cl)c(O)c(Cl)c1 | inactive | –
